# Assay results from PubChem BioAssay.
# Inconclusive results are not listed. The source made the active and inactive calls. Unless noted, no rule for the calls is given here.
# Experiments:
# [1] = RPL19A-GFP modulators, yeast TOR pathway, confirmation, cell-based, S. cerevisiae, flow cytometry, cherry picks, mother/daughter gates (AID 2270;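 active = GFP response below 50% of the DMSO control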); details: S. cerevisiae RPL19A-GFP strain, 3 h, at 10 µM, stronger effect = lower value, 100 = same GFP as DMSO wells
# [2] = LAP4-GFP expression modulators in yeast, confirmation, cell-based, cherry picks, flow cytometry, mother/daughter gates (AID 2271;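 active = GFP response above 150% of the DMSO control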;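 also: ratio of sample to DMSO plate mean so 100% equals DMSO level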); details: S. cerevisiae LAP4-GFP strain, 3 h, at 10 µM, stronger effect = higher value
# [3] = modulators of CIT2-GFP expression in yeast, confirmation, S. cerevisiae, GFP fusion, cherry picks, mother/daughter gates (AID 2274;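 active = GFP response above 150% of the DMSO level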); details: S. cerevisiae CIT2-GFP strain, flow cytometry, 3 h, at 10 µM, stronger effect = higher value
# [4] = yeast TOR pathway RPL19A-GFP modulators, primary screen, cell-based, S. cerevisiae, multiplex flow cytometry (AID 1862; in the data active = percent of DMSO control GFP below about 86%;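 also: lower values mimic rapamycin by blocking the RPL19A rise seen in DMSO cells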); details: S. cerevisiae RPL19A-GFP strain, flow cytometry fluorescence, 3 h; at 10 µM; stronger effect = lower value
# [5] = modulators of MEP2-GFP levels in yeast, primary screen, S. cerevisiae, multiplex flow cytometry (AID 1867;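 active = GFP response, as percent of the DMSO control, above the screen-wide mean plus 3 SD, about 139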;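 also: median GFP channel fluorescence of barcode-gated MEP2-GFP cells measured by flow cytometry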); details: S. cerevisiae MEP2-GFP strain, 3 h, at 10 µM, stronger effect = higher value
# [6] = modulators of CIT2-GFP expression in yeast, primary screen, S. cerevisiae, GFP fusion, multiplex flow cytometry (AID 1870;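 active = percent response above a set limit, the screen-wide mean plus 3 SD, cut at about 130% in these data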;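 also: barcoded CIT2-GFP strain pooled with four other GFP strains with rapamycin as positive control; median GFP fluorescence per well over plate mean of DMSO wells so 100% = DMSO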); details: 3 h, at 10 µM, stronger effect = higher value
# [7] = modulators of LAP4-GFP expression in yeast, primary screen, S. cerevisiae, multiplex flow cytometry (AID 1873;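 active = GFP signal, as percent of the solvent control, above the screen mean plus 3 SD, about 149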); details: 3 h, at 10 µM, stronger effect = higher value
# [8] = inhibitors of CD8+ T cell-vesicle binding, pilot screen, LFA-1/ICAM-1 modulator project, MLPCN validation set, flow cytometry (AID 2523;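 active = response below a set limit, under 55% cells CD8-positive and vesicle-bound, and CD8 cells' 90th-percentile brightness under 279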;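 as to vesicle binding response: mean PE anti-B7-1 fluorescence of CD8+ cells relative to row control; 100% = QL9-loaded vesicles with DMSO vehicle in the same plate row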); details: 2C mouse CD8+ T cells, at 7 µM, stronger effect = lower value; double positive events: measured here: CD8+/vesicle+ event percentage
# [9] = biological target: Integrin beta-1 (Homo sapiens) + Integrin alpha-4 (Homo sapiens) (UniProt P13612+P05556); assay: inhibition of HUTS-21 binding to VLA-4, pilot screen, VLA-4 allosteric modulator project, U937 cells, HUTS-21 mAb, flow cytometry, validation set (AID 2674;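 active = inhibition above 50%, about 3 SD of the validation set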;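 also: antibody binding induced by the VLA-4 ligand LDV present at three times its Kd; 0% = LDV ligand with antibody and no compound and 100% = antibody without LDV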); details: HUTS-21 LIBS mAb binding, at 6.7 µM, stronger effect = higher value
# Chain of Integrin beta-1 (Homo sapiens) + Integrin alpha-4 (Homo sapiens) (P05556 whole entry, looked up): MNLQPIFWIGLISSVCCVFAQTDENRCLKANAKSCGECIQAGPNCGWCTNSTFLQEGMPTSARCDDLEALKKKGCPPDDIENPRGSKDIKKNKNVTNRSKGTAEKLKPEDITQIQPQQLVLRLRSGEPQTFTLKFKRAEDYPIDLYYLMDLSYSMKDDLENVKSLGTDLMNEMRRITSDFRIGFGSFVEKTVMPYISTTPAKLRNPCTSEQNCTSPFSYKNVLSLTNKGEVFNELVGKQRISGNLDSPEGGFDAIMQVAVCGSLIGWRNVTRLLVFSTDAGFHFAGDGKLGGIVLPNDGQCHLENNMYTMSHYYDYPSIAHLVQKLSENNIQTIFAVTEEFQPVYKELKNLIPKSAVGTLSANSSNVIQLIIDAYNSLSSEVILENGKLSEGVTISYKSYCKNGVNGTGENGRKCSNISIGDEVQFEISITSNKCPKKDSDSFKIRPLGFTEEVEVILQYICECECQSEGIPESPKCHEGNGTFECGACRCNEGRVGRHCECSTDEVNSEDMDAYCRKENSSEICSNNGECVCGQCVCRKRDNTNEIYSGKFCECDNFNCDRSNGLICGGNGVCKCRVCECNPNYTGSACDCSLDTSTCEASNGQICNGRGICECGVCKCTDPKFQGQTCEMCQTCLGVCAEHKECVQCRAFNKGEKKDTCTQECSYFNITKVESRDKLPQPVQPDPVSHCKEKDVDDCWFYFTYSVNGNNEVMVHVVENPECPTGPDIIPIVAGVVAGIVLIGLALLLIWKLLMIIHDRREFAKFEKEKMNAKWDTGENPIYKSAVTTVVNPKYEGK
# Chain of Integrin beta-1 (Homo sapiens) + Integrin alpha-4 (Homo sapiens) (P13612 whole entry, looked up): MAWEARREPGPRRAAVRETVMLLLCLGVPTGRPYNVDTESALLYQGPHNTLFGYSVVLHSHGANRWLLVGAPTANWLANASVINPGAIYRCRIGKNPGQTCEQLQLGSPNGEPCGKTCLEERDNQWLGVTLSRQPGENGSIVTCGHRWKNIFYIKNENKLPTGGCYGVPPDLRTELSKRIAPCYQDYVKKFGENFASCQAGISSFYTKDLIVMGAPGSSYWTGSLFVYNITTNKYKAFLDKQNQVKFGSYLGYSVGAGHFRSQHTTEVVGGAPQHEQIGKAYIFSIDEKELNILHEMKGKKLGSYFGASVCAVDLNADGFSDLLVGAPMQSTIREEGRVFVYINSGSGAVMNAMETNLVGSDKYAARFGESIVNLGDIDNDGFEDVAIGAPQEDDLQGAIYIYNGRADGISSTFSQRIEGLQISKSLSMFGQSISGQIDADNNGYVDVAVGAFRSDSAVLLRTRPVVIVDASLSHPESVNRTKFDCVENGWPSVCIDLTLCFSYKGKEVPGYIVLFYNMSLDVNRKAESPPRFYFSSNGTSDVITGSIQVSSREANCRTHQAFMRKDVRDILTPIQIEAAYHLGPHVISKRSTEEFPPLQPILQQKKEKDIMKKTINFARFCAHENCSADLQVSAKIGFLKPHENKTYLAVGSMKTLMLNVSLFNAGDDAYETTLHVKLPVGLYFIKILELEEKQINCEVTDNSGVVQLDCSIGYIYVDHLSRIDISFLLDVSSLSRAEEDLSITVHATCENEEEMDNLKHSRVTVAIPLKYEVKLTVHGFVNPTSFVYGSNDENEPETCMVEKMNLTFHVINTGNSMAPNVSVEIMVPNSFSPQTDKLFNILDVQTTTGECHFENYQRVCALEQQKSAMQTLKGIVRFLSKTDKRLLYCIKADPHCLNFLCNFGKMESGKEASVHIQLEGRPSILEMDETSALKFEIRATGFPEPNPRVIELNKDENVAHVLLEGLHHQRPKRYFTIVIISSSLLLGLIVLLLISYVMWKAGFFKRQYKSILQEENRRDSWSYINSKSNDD
# [10] = superoxide lowering in aged yeast cells, pilot screen, validation compound set (AID 2706;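 active = superoxide response below 65% of plate, a cut near 3 SD across the whole screen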;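 also: yeast exposed to compound for one week at 30 degrees C before staining; 100% = mean of all compound wells on the same plate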); details: S. cerevisiae aging, superoxide DHE fluorescence; at 10 µM; stronger effect = lower value
# [11] = biological target: Beta-adrenergic receptor kinase 1 (Homo sapiens) (UniProt P25098); assay: GRK2 binders displacing RNA aptamer, biochemical, validation, human GRK2, bead flow cytometry (AID 488806;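 active = aptamer binding inhibition above 30%, about 3 SD of noise from non-fluorescent compounds; inactive = inhibition at or below 30%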); details: bead-bound GRK2, FAM-aptamer displacement, at 10 µM, stronger effect = higher value
# Chain of Beta-adrenergic receptor kinase 1 (Homo sapiens) (P25098 whole entry, looked up): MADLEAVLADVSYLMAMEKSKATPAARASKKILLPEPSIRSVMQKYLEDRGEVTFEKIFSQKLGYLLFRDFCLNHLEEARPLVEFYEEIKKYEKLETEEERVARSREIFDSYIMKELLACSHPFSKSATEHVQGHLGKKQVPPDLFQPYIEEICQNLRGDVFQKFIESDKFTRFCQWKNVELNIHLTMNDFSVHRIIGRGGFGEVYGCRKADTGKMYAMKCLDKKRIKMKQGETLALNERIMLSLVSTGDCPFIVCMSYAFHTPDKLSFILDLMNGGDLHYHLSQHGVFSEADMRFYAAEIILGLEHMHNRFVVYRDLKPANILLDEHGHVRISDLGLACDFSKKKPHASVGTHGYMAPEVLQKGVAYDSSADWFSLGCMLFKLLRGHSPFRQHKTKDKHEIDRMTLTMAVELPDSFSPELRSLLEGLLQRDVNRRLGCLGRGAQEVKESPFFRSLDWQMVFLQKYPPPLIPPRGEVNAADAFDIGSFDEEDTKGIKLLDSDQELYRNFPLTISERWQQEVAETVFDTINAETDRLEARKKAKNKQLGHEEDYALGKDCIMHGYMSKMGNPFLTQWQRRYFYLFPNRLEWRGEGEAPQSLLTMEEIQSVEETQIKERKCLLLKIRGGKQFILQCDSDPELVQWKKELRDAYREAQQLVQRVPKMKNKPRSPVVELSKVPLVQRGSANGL
# [12] = biological target: AP-2 complex subunit beta (Homo sapiens) (UniProt P63010); assay: inhibitors of arrestin peptide binding to AP2, pilot screen, biochemical, validation set, GST-AP2 beads, flow cytometry (AID 504541;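 active = inhibition above 54%, about 3 SD of non-fluorescent compounds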;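 also: AP2 carries R879A mutation and is captured from E. coli lysate; bead-bound FITC arrestin peptide fluorescence measuring arrestin peptide binding to AP2; 0% = DMSO wells and 100% = excess unlabeled arrestin peptide control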); details: FITC arrestin peptide, at 10 µM, stronger effect = higher value
# [13] = yeast V-ATPase proton transport modulators, S. cerevisiae, pHLuorin, HTS validation (AID 504600; in the data active = response above about 15%;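 also: plate controls were DMSO for no effect and reference compound for full effect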); details: S. cerevisiae pHLuorin cytosolic pH, at 10 µM, stronger effect = higher value
# [14] = tested on: anti-desmoglein-3 scFv antibody binding to human DSG3; assay: inhibitors of anti-DSG3 scFv binding to DSG3, pilot screen, biochemical, validation compound set, bead-based, flow cytometry (AID 588368;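 active = binding below the plate cutoff, the plate median minus 3 SD, with a reading above zero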;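 also: signal is the median channel fluorescence of bead-bound GFP antibody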); details: Protein G beads, DSG3-Fc, scFv-GFP binding, at 10 µM, stronger effect = lower value
# [15] = tested on: Botulinum neurotoxin type F light chain protease (Clostridium botulinum); assay: Botulinum neurotoxin type F light chain protease inhibition, multiplex microsphere flow cytometry, validation set (AID 588459); details: multiplex microsphere protease substrate cleavage assay, at 10 µM, stronger effect = higher value
# [16] = biological target: Botulinum neurotoxin type A (Clostridium botulinum) (UniProt P0DPI0); assay: BoNT/A light chain protease inhibitors, biochemical, multiplex microsphere flow cytometry, validation set (AID 588460); details: at 10 µM, stronger effect = higher value
# Chain of Botulinum neurotoxin type A (Clostridium botulinum) (P0DPI0 whole entry, looked up): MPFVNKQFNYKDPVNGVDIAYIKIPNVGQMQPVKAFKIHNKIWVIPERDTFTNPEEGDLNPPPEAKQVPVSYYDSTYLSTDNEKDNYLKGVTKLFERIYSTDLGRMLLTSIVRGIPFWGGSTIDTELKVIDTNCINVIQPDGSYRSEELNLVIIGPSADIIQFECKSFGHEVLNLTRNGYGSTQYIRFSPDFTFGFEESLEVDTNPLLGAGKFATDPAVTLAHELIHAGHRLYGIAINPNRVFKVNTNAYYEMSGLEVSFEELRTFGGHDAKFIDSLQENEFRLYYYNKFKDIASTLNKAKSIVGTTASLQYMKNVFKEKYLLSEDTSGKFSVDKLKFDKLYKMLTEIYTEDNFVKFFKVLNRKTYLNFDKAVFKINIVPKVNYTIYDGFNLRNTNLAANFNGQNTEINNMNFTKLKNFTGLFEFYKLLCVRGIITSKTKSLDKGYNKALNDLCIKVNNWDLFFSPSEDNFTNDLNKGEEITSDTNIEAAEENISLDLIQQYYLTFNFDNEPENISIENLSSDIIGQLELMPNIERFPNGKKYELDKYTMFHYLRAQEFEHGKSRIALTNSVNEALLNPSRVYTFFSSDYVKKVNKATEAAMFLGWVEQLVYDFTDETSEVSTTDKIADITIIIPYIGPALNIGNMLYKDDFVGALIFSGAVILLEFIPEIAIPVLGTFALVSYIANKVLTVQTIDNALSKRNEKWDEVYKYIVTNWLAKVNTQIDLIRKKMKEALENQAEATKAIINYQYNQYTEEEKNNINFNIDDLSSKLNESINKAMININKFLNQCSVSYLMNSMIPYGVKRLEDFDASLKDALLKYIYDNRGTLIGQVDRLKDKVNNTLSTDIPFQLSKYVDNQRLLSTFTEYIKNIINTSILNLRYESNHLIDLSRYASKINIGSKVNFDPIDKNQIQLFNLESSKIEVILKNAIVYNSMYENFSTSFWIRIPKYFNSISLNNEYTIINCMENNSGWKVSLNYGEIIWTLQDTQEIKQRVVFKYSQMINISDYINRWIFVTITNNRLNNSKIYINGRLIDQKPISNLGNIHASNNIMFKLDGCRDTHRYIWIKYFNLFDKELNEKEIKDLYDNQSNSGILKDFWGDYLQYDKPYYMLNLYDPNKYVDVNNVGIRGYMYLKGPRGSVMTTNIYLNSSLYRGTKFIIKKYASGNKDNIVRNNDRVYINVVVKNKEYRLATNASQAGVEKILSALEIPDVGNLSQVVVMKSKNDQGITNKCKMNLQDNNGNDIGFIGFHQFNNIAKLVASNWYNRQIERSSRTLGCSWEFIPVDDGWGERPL
# [17] = biological target: Lethal factor (Bacillus anthracis) (UniProt P15917); assay: Lethal factor protease inhibitors, Bacillus anthracis, multiplex microsphere cleavage assay, validation set (AID 588461); details: flow cytometry, at 10 µM, stronger effect = higher value
# [18] = inhibitors of fungal efflux pumps CDR1, CDR2, MDR1, pilot screen, validation compound set, multiplex, phenotypic (AID 588506;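 active = efflux inhibition above 0.42, the validation set average plus 4 SD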;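 also: Nile Red retained in cells so higher fluorescence means more efflux inhibition; 0 = negative control wells and 1 = enniatin B 25 µM full block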); details: S. cerevisiae pump-expressing triplex, Nile Red efflux flow cytometry; at 10 µM; stronger effect = higher value
# [19] = biological target: ATP-binding cassette sub-family B member 6 (Homo sapiens) (UniProt Q9NP58); assay: ABCB6 transporter inhibitors, pilot screen, K562-ABCB6 cells, flow cytometry, validation set (AID 588550;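 active = inhibition above the screen-wide mean plus 3 SD, about 51%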;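 also: 0% = DMSO wells and 100% = benzethonium chloride 70 µM positive control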); details: K562-ABCB6 porphyrin accumulation, 1 h, at 10 µM, stronger effect = higher value
# Chain of ATP-binding cassette sub-family B member 6 (Homo sapiens) (Q9NP58 whole entry, looked up): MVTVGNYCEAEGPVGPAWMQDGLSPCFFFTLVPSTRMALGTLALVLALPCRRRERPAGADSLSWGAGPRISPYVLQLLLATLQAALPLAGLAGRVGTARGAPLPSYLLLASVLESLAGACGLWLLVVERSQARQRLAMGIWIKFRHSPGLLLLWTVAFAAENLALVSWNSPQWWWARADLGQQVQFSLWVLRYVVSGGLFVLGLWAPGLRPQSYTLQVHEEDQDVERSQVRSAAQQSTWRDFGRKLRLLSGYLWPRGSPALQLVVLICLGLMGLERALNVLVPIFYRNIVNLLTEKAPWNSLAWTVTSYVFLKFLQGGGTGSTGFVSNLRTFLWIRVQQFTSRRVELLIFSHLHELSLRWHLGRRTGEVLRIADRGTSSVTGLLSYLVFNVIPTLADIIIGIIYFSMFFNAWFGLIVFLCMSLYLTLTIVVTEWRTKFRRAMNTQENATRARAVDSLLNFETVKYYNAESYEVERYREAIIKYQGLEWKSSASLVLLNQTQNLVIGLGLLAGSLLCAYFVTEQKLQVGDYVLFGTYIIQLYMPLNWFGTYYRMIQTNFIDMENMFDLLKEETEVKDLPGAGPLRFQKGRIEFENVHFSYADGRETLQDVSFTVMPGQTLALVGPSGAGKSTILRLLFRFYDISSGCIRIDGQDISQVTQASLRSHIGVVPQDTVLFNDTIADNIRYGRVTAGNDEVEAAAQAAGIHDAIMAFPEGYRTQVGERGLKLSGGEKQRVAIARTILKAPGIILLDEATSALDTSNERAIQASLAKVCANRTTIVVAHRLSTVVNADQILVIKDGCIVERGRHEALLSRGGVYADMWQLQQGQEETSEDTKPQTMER
# [20] = promoters of myeloid differentiation in arrested cells, primary screen, cell-based, GFP/MAC1 double positive, flow cytometry, validation set (AID 588685;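 active = differentiation response of at least 50%, scaled between solvent and reference control, from cells with both markers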;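 also: compound exposure lasts four days before antibody staining and flow analysis; 0% = DMSO wells and 100% = 5 µM fulvestrant positive control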); details: ER-HoxA9 marrow cells, stronger effect = higher value
# [21] = measured here: daughter cell gate
# [22] = measured here: mother cell gate
# [23] = measured here: daughter cell gate response
# [24] = measured here: mother cell gate response
compound,measurement,setting,value
Cc1ccc(N2C(=O)NC(=O)/C(=C\c3cn(CC(=O)O)c4ccccc34)C2=O)cc1,GFP response vs DMSO,[1],100% (inactive)
same,GFP response vs DMSO,[1]; [21],100%
same,GFP response vs DMSO,[1]; [22],101%
same,GFP response relative to DMSO,[2],102% (inactive)
same,GFP response relative to DMSO,[2]; [23],102%
same,GFP response relative to DMSO,[2]; [24],104%
same,"GFP response, % of DMSO",[3],96.5% (inactive)
same,"GFP response, % of DMSO",[3]; [21],94.8%
same,"GFP response, % of DMSO",[3]; [22],96.6%
CCNC(=O)[C@H]1O[C@@H](n2cnc3c(N)ncnc32)[C@H](O)[C@@H]1O,percent of DMSO control GFP,[4],97% (inactive)
same,GFP response vs DMSO,[5],115% (inactive)
same,percent response of DMSO control,[6],104% (inactive)
same,GFP response vs DMSO,[7],88.6% (inactive)
same,double positive events,[8],48.3%
same,inhibition,[9],15.2% (inactive)
same,superoxide response (% of plate),[10],111% (inactive)
same,aptamer binding inhibition,[11],66% (active)
same,inhibition,[12],3.14% (inactive)
same,response,[13],0.72% (inactive)
same,binding (% of control),[14],107% (inactive)
same,inhibition,[15],-4.2% (inactive)
same,inhibition,[16],0% (inactive)
same,inhibition,[17],2.8% (inactive)
same,efflux inhibition (fraction of control),[18],0.37 (inactive)
same,inhibition,[19],11% (inactive)
same,differentiation response,[20],5.73% (inactive)
CCN(CC)c1ccc(/C=C/[N+](=O)[O-])cc1,GFP response vs DMSO,[1],99.5% (inactive)
same,GFP response vs DMSO,[1]; [21],101%
same,GFP response vs DMSO,[1]; [22],100%
same,GFP response relative to DMSO,[2],130% (inactive)
same,GFP response relative to DMSO,[2]; [23],131%
same,GFP response relative to DMSO,[2]; [24],132%
same,"GFP response, % of DMSO",[3],104% (inactive)
same,"GFP response, % of DMSO",[3]; [21],106%
same,"GFP response, % of DMSO",[3]; [22],100%
CC12CN3CC(C)(CN(C1)C3c1cccnc1)C2=O (centres undefined),percent of DMSO control GFP,[4],95.2% (inactive)
same,GFP response vs DMSO,[5],117% (inactive)
same,percent response of DMSO control,[6],97.9% (inactive)
same,GFP response vs DMSO,[7],81.4% (inactive)
same,double positive events,[8],58%
same,vesicle binding response,[8],174% (inactive)
same,inhibition,[9],8.4% (inactive)
same,superoxide response (% of plate),[10],108% (inactive)
same,aptamer binding inhibition,[11],4% (inactive)
same,inhibition,[12],-8.61% (inactive)
same,response,[13],0.14% (inactive)
same,binding (% of control),[14],95.4% (inactive)
same,inhibition,[15],-1.6% (inactive)
same,inhibition,[16],0.6% (inactive)
same,inhibition,[17],9.9% (inactive)
same,efflux inhibition (fraction of control),[18],0.3 (inactive)
same,inhibition,[19],7% (inactive)
same,differentiation response,[20],-3.28% (inactive)
CCCCn1c(=O)c(C(=O)Nc2ccsc2C(=O)OC)c(O)c2ccccc21,GFP response vs DMSO,[1],101% (inactive)
same,GFP response vs DMSO,[1]; [21],94.9%
same,GFP response vs DMSO,[1]; [22],100%
same,GFP response relative to DMSO,[2],94.4% (inactive)
same,GFP response relative to DMSO,[2]; [23],95.9%
same,GFP response relative to DMSO,[2]; [24],94.1%
same,"GFP response, % of DMSO",[3],95.9% (inactive)
same,"GFP response, % of DMSO",[3]; [21],93.8%
same,"GFP response, % of DMSO",[3]; [22],95.6%
N#CC(C#N)=NNc1ccc(-n2ccc(C(F)(F)F)n2)cc1,GFP response vs DMSO,[1],98% (inactive)
same,GFP response vs DMSO,[1]; [21],97.6%
same,GFP response vs DMSO,[1]; [22],96.9%
same,GFP response relative to DMSO,[2]; 100 means same as DMSO control,111% (inactive)
same,GFP response relative to DMSO,"[2]; measured here: daughter cell gate response, 100 means same as DMSO control",104%
same,GFP response relative to DMSO,"[2]; measured here: mother cell gate response, 100 means same as DMSO control",111%
same,"GFP response, % of DMSO",[3],97.2% (inactive)
same,"GFP response, % of DMSO",[3]; [21],97.6%
same,"GFP response, % of DMSO",[3]; [22],97.1%
Nc1ccc(N=Nc2ccccc2)cc1,GFP response vs DMSO,[1],98.4% (inactive)
same,GFP response vs DMSO,[1]; [21],98.4%
same,GFP response vs DMSO,[1]; [22],96.2%
same,GFP response relative to DMSO,[2],110% (inactive)
same,GFP response relative to DMSO,[2]; [23],106%
same,GFP response relative to DMSO,[2]; [24],111%
same,"GFP response, % of DMSO",[3],100% (inactive)
same,"GFP response, % of DMSO",[3]; [21],93.8%
same,"GFP response, % of DMSO",[3]; [22],99.3%
O=c1oc2ccccc2c(O)c1[C@H]1c2ccc(O)cc2Oc2c1c(=O)oc1ccccc21,GFP response vs DMSO,[1],108% (inactive)
same,GFP response vs DMSO,[1]; [21],96.1%
same,GFP response vs DMSO,[1]; [22],98.9%
same,GFP response relative to DMSO,[2],190% (active)
same,GFP response relative to DMSO,[2]; [23],167%
same,GFP response relative to DMSO,[2]; [24],192%
same,"GFP response, % of DMSO",[3],76.9% (inactive)
same,"GFP response, % of DMSO",[3]; [21],78.5%
same,"GFP response, % of DMSO",[3]; [22],71.9%
